Bioassay records from PubChem.
Sampled rows, rich in hits. Any-hit rate of the full collection: about 3.3%.
Vaccinia mCherry = vaccinia inhibition (mCherry reporter) | 310,000 compounds, 0.63% hits | Vaccinia virus mCherry reporter infection, fluorescence | Potency, µM (highest dose often 36.5 µM), inactives show at the top dose activity change, negative = inhibition, hits mostly inhibitors; calls by dose curve; tested in A549 cells; further: nearly all actives have a fitted effect of over 35% in size
HCV inh = blocks hepatitis C virus; Huh7.5.1 HCVcc-Cre infection, luciferase reporter, 44 h; Potency, µM (highest dose often 41.8 µM), inactives show at the highest dose activity change, negative = inhibition, actives largely listed as inhibitors; 340,000 compounds, 3.4% hits; AID 651820; active means well fitted inhibition curve with a large enough effect; inconclusive means small, poorly fitted or top-dose-only effect, or another doubt; inactive means no such curve, though single readings can be large or run the other way
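Whole-lifecycle infectious HCVcc-Cre system; cells 1,000/well, compound then virus (~0.5 moi) added 4 h after plating, 44 h culture. Luciferase read 15 sec following 15 min substrate incubation, room temp.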
VACV Venus inh = vaccinia inhibition (Venus reporter); Vaccinia virus Venus reporter expression, fluorescence; Potency, µM (series often up to 36.5 µM), for inactives: top-dose activity change, negative = inhibition, usual class: inhibitors; 330,000 compounds, 0.46% hits; calls by dose curve; tested in A549 cells; further: nearly all actives have a fitted effect of over 30% in size
Numbers without * were called inactive; i = inactive; ? = inconclusive; / = not tested or not shown; ! = not active in a repeat; [ ] = another dose, or the depositor's remark. On the % scale 0 is the no-effect control and ±100 the full control effect; potency means the concentration at half of the fitted maximal effect.

SMILES	Vaccinia mCherry	HCV inh	VACV Venus inh
CCCn1cc(SCC(=O)Nc2ccc3c(c2)OCO3)c2ccccc21	?	14µM*	-13%
O=C(/C=C1\NC2(CCCC2)Cc2ccccc21)C(=O)N/N=C/c1ccc(O)c(O)c1	?	?	-22%
Cc1nc2sccn2c1CN1CCC2(CC1)CC2C(=O)Nc1ccc2c(c1)OCO2 (stereo not drawn)	-14%	/	-9%
CCCc1cc(=O)oc2cc(OCC(=O)Nc3cc(C)on3)ccc12	i	9%	-9%
Cc1ccc(CCNS(=O)(=O)c2cc(-c3cc(C)no3)ccc2C)cc1	-14%	/	-14%
CCOC(=O)c1cc(-c2ccccc2)nc2c1c(C)nn2-c1ccccn1	/	10µM*	?
Cc1cc(=O)oc2cc(OCC(=O)NCCc3c[nH]c4ccc(F)cc34)ccc12	/	-19%	/
CSc1ccc(CNCCCN(C)C)cc1	-2%	5µM*	-14%
CCOC(=O)c1c(C)n(-c2ccc(C)cc2)c2ccc(OCC(O)CN3CCN(C)CC3)cc12 (stereo not drawn)	-16%	?	?
Nc1nccc(/C=C/c2c(F)cccc2Cl)n1	-12%	-7%	-19%
CN1CCN(CC(=O)Nc2ccccc2C(F)(F)F)CC1	/	8%	/
COc1cc(/C=N/N=C(N)N)ccc1OCc1ccc(Cl)cc1	/	13µM*	/
Cc1ccc(NC(=O)C2CCCN(C(=O)c3ccc(Cl)cc3)C2)cc1S(=O)(=O)N1CCOCC1 (stereo not drawn)	i	4µM*	-26%
CCc1ccc(-c2cc(C)no2)cc1S(=O)(=O)N1CCN(c2ccc(OC)cc2)CC1	-15%	?	-14%
Cc1ccc(-n2nc3c(c2NC(=O)c2ccc4c(c2)OCO4)CS(=O)(=O)C3)c(C)c1	-9%	20%	-25%
O=[N+]([O-])c1ccc(N2CCOCC2)c2cccnc12	-14%	-4%	-28%
CC[C@H]1OC(=O)C[C@@H](O)[C@H](C)[C@@H](O[C@@H]2O[C@H](C)[C@@H](O)[C@H](N(C)C)[C@H]2O)[C@@H](CCN2C[C@H](C)C[C@H](C)C2)C[C@@H](C)C(=O)/C=C/C(C)=C/[C@@H]1CO[C@@H]1O[C@H](C)[C@@H](O)[C@@H](OC)[C@H]1OC	-13%	/	-7%
O=[N+]([O-])c1ccc(NN=Cc2cccc3ccccc23)nc1	?	-28%	6%
Cc1ccc(C(=O)N(Cc2cc3cc4c(cc3nc2N2CCOCC2)CCC4)CC2CCCO2)cc1 (stereo not drawn)	i	/	-19%
Cc1cc(C)c2nccc(C)c2c1	-12%	/	-9%
CCOC(=O)Nc1ccc2c(c1)N(C(=O)CN(C)C)c1ccccc1S2	?	/	-8%
Cn1cc(SCC(=O)Nc2ccc3c(c2)OCO3)c2ccccc21	-18%	-6%	-24%
Cn1cc(S(=O)(=O)NC2CCCCC2)c(=O)n(C)c1=O	i	-7%[8.37 µM]	-6%
C#CCOc1ccc2c(c1)c(C(C)=O)c(C)n2Cc1ccccc1	-27%	?	-12%
COc1ccc(NC(=O)CN2C(=O)COc3ccc(S(=O)(=O)N4CCCCC4)cc32)c(OC)c1	i	?	-13%
SMILES	Vaccinia mCherry	HCV inh	VACV Venus inh
O=C(CCN1C(=O)/C(=C\c2cccs2)SC1=S)Nc1ccc(C(=O)O)cc1	/	9%	/
Cc1ccc(NC(=O)C2CCN(S(=O)(=O)c3ccc(N4CCCC4=O)cc3)CC2)cc1Cl	-10%	10µM*	-17%
Cc1nnc(N/N=C/c2ccc(-c3ccccc3F)o2)n1N	?	4%	28µM*
Cc1ccc(NC(=O)COc2ccccc2)cc1S(=O)(=O)N1CCCCC1	-2%	/	-14%
O=C(Nc1ccc(Cl)cc1Cl)c1cc(S(=O)(=O)N2CCc3ccccc32)ccc1F	-16%	/	-16%
O=C1NC(=S)N/C1=C/c1cccc([N+](=O)[O-])c1	-2%	4%	-3%
CN(C(=O)COc1cc(=O)n(C)c2ccccc12)c1ccc(Cl)cc1	-10%	-20%	-2%
Cc1cc2oc(=O)cc(-c3cc4ccccc4o3)c2cc1OC(=O)N(C)C	-10%	5µM*	-3%
Cc1cc(C)cc(NC(=O)Cn2c(=O)n(-c3cc(C)cc(C)c3)c(=O)c3oc4ccccc4c32)c1	0%	/	-17%
O=C(NCc1cccnc1)Nc1cccc(Cl)c1Cl	-19%	-9%	-15%
O=S(=O)(NC1CCCC1)OCC(Cl)(Cl)Cl	-1%	0.32µM*	-20%
O=C(Nc1ccc(S(=O)(=O)NCCc2ccccc2)cc1)c1ccncc1	/	11µM*	/
Cn1cccc1/C=N/N1CCN(Cc2ccccc2Cl)CC1	-16%	0.32µM*	-24%
Cc1ccccc1C(=O)NCC(=O)Nc1ccc(C)c(S(=O)(=O)N2CCCCCC2)c1	-11%	8.9µM*	-16%
COc1nc(OCC#N)nc(N2CCCCC2)n1	i	-4%	-6%
O=C(Nc1ccc(OC(F)(F)F)cc1)C1CCCN(C(=O)c2ccc(Cl)cc2)C1 (stereo not drawn)	/	7.9µM*	/
